# Laboratory results from ChEMBL document CHEMBL3988442, “University of Dundee, Small-Polar-MMV Screening Library” (2021).
# Screen size: about 66,000 compounds; about 960 (1.5%) showed an effect of 50% or more. This is one part of a sample in which strong results are shown more often than they occur.
# Tested on: Trypanosoma brucei
# Assay: Trypanosoma brucei 72 hour study
# Type: functional, organism-based
# Design: scale not given: in the data most compounds retested in dose-response had high values
structure (smiles),measurement,setting,value
COc1ccc(C[C@H]2CNCC[C@H]2OC)cc1.O=C(O)C(F)(F)F,Percent Effect,"30.3 µM, […]",13.15%
Cc1n[nH]c2ncc(CNC3CCN(Cc4ccccn4)CC3)cc12.Cl,Percent Effect,"30 µM, 30.03 µM",-2.543%
Cl.c1cnc(N2CCCC(NCc3ccc(-n4ccnc4)cc3)C2)nc1 (stereo not drawn),Percent Effect,"30.3 µM, […]",10.24%
Cc1n[nH]c2ncc(CNC3CCCN(c4ncccn4)C3)cc12.Cl (stereo not drawn),Percent Effect,"30 µM, 30.03 µM",72.79%
CC(C)[C@@H]1CN(S(=O)(=O)c2cccc(C(=O)O)c2)C[C@H]1N(C)C,Percent Effect,"30 µM, 30.03 µM",98.32%
COc1cccc(S(=O)(=O)N2C[C@@H](N(C)C)[C@H](C(C)C)C2)c1,Percent Effect,"30 µM, 30.03 µM",-34.95%
CC(C)S(=O)(=O)N1CCC(Cc2cccc(C(=O)O)c2)C1 (stereo not drawn),Percent Effect,"30 µM, 30.03 µM",-22.39%
COCCN1CC2(CCOCC2)c2cc(NC(=O)C3CC=CC3)ccc21.O=C(O)C(F)(F)F,Percent Effect,"30.3 µM, […]",4.18%
COc1cc(-c2cc(-c3ccn(C)c3)nc(N)c2C#N)cc(OC)c1O,Percent Effect,"30 µM, 30.03 µM",-22.54%
Cc1noc(C)c1-c1ccc(C2CCCN2C(=O)Cn2ccnc2)nc1 (stereo not drawn),Percent Effect,"30.3 µM, […]",-4.122%
CN(C)C(=O)CN1CCCC(c2nccnc2-c2cccc(Cl)c2)C1 (stereo not drawn),Percent Effect,"30.3 µM, […]",-2.355%
CN(C)C(=O)CN1CCCC(c2cncc(-c3cccc(Cl)c3)n2)C1 (stereo not drawn),Percent Effect,"30.3 µM, […]",53.32%
CN(C)C(=O)CN1CCC(c2cncc(-c3cccc(Cl)c3)n2)CC1,Percent Effect,"30.3 µM, […]",45.69%
CO[C@H]1C[C@@H]2CN(C(=O)c3cccc4c3OCCO4)C[C@@H]2C1,Percent Effect,"30.3 µM, […]",-23.55%
O=C(C1CC1)N1CC[C@H](O)[C@@H]1Cc1ccccc1,Percent Effect,"30.3 µM, […]",-5.545%
CC(C)c1cc(N2CCC(N)CC2)n2nccc2n1,Percent Effect,"30 µM, 30.03 µM",38.85%
CC(C)c1cc(N2CCC(N(C)C)C2)n2nccc2n1 (stereo not drawn),Percent Effect,"30.3 µM, […]",4.814%
CC(C)c1cc(N2CCC[C@H](N)C2)n2nccc2n1,Percent Effect,"30.3 µM, […]",-37.71%
CC(C)c1cc(N2CCC(C(C)N3CCCC3)CC2)n2nccc2n1 (stereo not drawn),Percent Effect,"30.3 µM, […]",88.53%
CC(C)c1cc(N2CCSCC2)n2nccc2n1,Percent Effect,"30.3 µM, […]",-15.7%
CC(C)c1cc(N2CC[C@H](F)C2)n2nccc2n1,Percent Effect,"30.3 µM, […]",99.84%
COc1ccc(CN2CCc3sccc3C2C)cc1CN1CCOCC1.Cl (stereo not drawn),Percent Effect,"30.3 µM, […]",-20.22%
COc1cc(C(=O)Nc2nc(C)no2)cc(Cl)c1OC,Percent Effect,10 µM,-54.4%
O=C(O)C(F)(F)F.O=C(O)C(F)(F)F.c1cc(CN2CCO[C@H]3[C@H](OCCN4CCCC4)CC[C@@H]32)co1,Percent Effect,"30.3 µM, […]",-5.554%
CCCN1CCC(c2cc(CCOc3ccc(C(F)(F)F)cc3)[nH]n2)C1 (stereo not drawn),Percent Effect,"30.3 µM, […]",85.59%
Clc1ccc(OCCc2cc(C3CCN(c4ncccn4)C3)n[nH]2)cc1 (stereo not drawn),Percent Effect,"30.3 µM, […]",28.73%
Br.COc1ccc(OCCc2cc(C3CCN(CC(C)C)C3)n[nH]2)cc1 (stereo not drawn),Percent Effect,"30.3 µM, […]",20.63%
Cl.Cl.Cn1cc(C(=O)NCc2cncc3c2CCN(CC2CC2)C3)cn1,Percent Effect,"30.3 µM, […]",-27.13%
CN(Cc1ccncc1)C(CO)c1cccc(F)c1 (stereo not drawn),Percent Effect,"30 µM, 30.03 µM",-28.86%
O=C(Nc1ccc2c(c1)C(=O)NC2)c1ccc(S(=O)(=O)C(F)(F)F)cc1,Percent Effect,"30.3 µM, […]",11.83%
Cc1[nH]c2ccccc2c1-c1ccnc(N[C@@H](C)CO)n1,Percent Effect,"30.3 µM, […]",24.23%
Cc1[nH]c2ccccc2c1-c1ccnc(N[C@@H](CO)C(C)C)n1,Percent Effect,"30.3 µM, […]",11.27%
Cc1[nH]c2ccccc2c1-c1ccnc(N[C@H](CO)CC(C)C)n1,Percent Effect,"30.3 µM, […]",57.39%
CC(C)c1[nH]c2ncccc2c1CN1CCOCC1.Cl,Percent Effect,"30.3 µM, […]",-24.02%
CN(C)CCN1CCOCC2(C1)CN(Cc1ccsc1)CCO2.O=C(O)C(F)(F)F.O=C(O)C(F)(F)F.O=C(O)C(F)(F)F (stereo not drawn),Percent Effect,"30 µM, 30.03 µM",38.01%
Cc1ccccc1N1CCN(c2ccncn2)C(C)C1 (stereo not drawn),Percent Effect,"30 µM, 30.03 µM",96.97%
Cc1ccc(N2CCN(c3ccccc3C)CC2C)nn1 (stereo not drawn),Percent Effect,"30 µM, 30.03 µM",-104.7%
Cc1ccccc1N1CCN(c2cc(N(C)C)ncn2)C(C)C1 (stereo not drawn),Percent Effect,"30 µM, 30.03 µM",6.135%
Cc1noc(C)c1-c1cccc(C2CN(CC(=O)N(C)C)CCO2)n1.O=CO (stereo not drawn),Percent Effect,"30.3 µM, […]",-10.64%
Cc1nc(CN2CCC3(CCN(Cc4nccn4C)CC3)C2=O)cs1.O=C(O)C(F)(F)F.O=C(O)C(F)(F)F,Percent Effect,"30.3 µM, […]",-13.64%
O=C(O)C(F)(F)F.O=C1C[C@H]2[C@@H](CCN2C(=O)Cc2ccccc2)N1Cc1cccnc1,Percent Effect,"30.3 µM, […]",-5.465%
O=C(O)C(F)(F)F.O=C([C@H]1CCCO1)N1CCOC2(CCCN(c3ncccc3F)C2)C1 (stereo partly drawn),Percent Effect,"30.3 µM, […]",1.881%
Fc1ccc(F)c(CN2CCC(c3n[nH]c4ncccc34)CC2)c1.O=C(O)CC(O)(CC(=O)O)C(=O)O,Percent Effect,"30.3 µM, […]",65.45%
O=C(O)CC(O)(CC(=O)O)C(=O)O.c1cnc2[nH]nc(C3CCN(Cc4ccsc4)CC3)c2c1,Percent Effect,"30.3 µM, […]",-1.78%
Fc1cccc(CN2CCC(c3n[nH]c4ncccc34)CC2)c1F,Percent Effect,"30.3 µM, […]",18.42%
Cc1ccccc1OC1CCN(CC(=O)Nc2c(C)nn(C)c2C)CC1,Percent Effect,"30.3 µM, […]",11.58%
COCCC(=O)N1CC2(CCN(Cc3ccoc3)C2)C1,Percent Effect,"30 µM, 30.03 µM",-24.51%
Cc1cccc(CN2Cc3nccn3CC(CN3CCOCC3)C2)c1.O=C(O)C(F)(F)F.O=C(O)C(F)(F)F (stereo not drawn),Percent Effect,"30 µM, 30.03 µM",58.02%
Fc1ccc(CN2Cc3nccn3CC(CN3CCOCC3)C2)cc1.O=C(O)C(F)(F)F.O=C(O)C(F)(F)F (stereo not drawn),Percent Effect,"30 µM, 30.03 µM",39.42%
Cc1cccc(CN2CCOCC3(CCN(C4CCOCC4)C3)C2)c1.O=C(O)C(F)(F)F.O=C(O)C(F)(F)F (stereo not drawn),Percent Effect,"30 µM, 30.03 µM",52.28%
Fc1cccc(CN2CCOCC3(CCN(C4CCOCC4)C3)C2)c1.O=C(O)C(F)(F)F.O=C(O)C(F)(F)F (stereo not drawn),Percent Effect,"30 µM, 30.03 µM",30.04%
O=C(O)C(F)(F)F.O=C(O)C(F)(F)F.c1ccc(CN2CCOCC3(CCN(C4CCOCC4)C3)C2)cc1 (stereo not drawn),Percent Effect,"30.3 µM, […]",-34.62%
Cc1noc(C)c1CN1Cc2nccn2CC(CN2CCOCC2)C1.O=C(O)C(F)(F)F.O=C(O)C(F)(F)F (stereo not drawn),Percent Effect,"30 µM, 30.03 µM",27.27%
CCC(C(=O)Nc1ccc2c(C)n[nH]c2c1)N1CCCC1=O (stereo not drawn),Percent Effect,"30 µM, 30.03 µM",6.301%
CCN1N=C(C(=O)N2CCCC(c3nc(C)cs3)C2)CCC1=O (stereo not drawn),Percent Effect,"30.3 µM, […]",-15.61%
same,Percent Effect,"10 mM, 10 mM as filed; unlikely as a test dose",-12.74%
O=C(C1CCOC1)N1CCN(CCn2cccn2)c2ncccc2C1.O=C(O)C(F)(F)F (stereo not drawn),Percent Effect,"30.3 µM, […]",-86.89%
O=C(O)C(F)(F)F.O=C(O)C(F)(F)F.O=C(O)C(F)(F)F.c1ccc(CO[C@H]2CO[C@@]3(CCCN(Cc4cccnc4)C3)C2)nc1,Percent Effect,"30 µM, 30.03 µM",-28.27%
